Reference: PubChem BioAssay (NCI)
Compounds without any hit were thinned out: in the full panel of roughly 83,000, 20% have a hit.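 A percent growth of 40 corresponds to 60% growth inhibition; 0 means no net growth; -100 means all cells died. Active threshold: below 10.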 Calls of active or inactive are those of the source.

What was measured:
Test in all cases: NCI-60 one-dose screen, 48 h (100 = growth as untreated, 0 = no growth, -100 = all killed)
Conditions in all cases: 10 µM unless noted
NCI-H23 lung = system: NCI-H23 lung
NCI-H226 lung = system: NCI-H226 lung
HOP-62 NSCLC = system: HOP-62 NSCLC
NCI-H460 lung = system: NCI-H460 lung
HOP-92 NSCLC = system: HOP-92 NSCLC
NCI-H522 lung = system: NCI-H522 lung
A549/ATCC NSCLC = system: A549/ATCC NSCLC
786-0 renal = system: 786-0 renal
COLO 205 colon = system: COLO 205 colon
DU-145 prostate = system: DU-145 prostate
K-562 leukemia = system: K-562 leukemia
MALME-3M melanoma = system: MALME-3M melanoma
MDA-MB-231 breast = system: MDA-MB-231 breast
RXF 393 renal = system: RXF 393 renal
SF-268 CNS = system: SF-268 CNS
SF-295 CNS = system: SF-295 CNS
SF-539 CNS = system: SF-539 CNS
UACC-257 melanoma = system: UACC-257 melanoma
M14 melanoma = system: M14 melanoma

Measured: growth

COc1cccc(-c2nc3sccn3c2-c2ccnc(NCCCNS(=O)(=O)c3ccc(C(F)(F)F)cc3)c2)c1
inactive: NCI-H23 lung 70.4% | NCI-H226 lung 59.4% | HOP-62 NSCLC 91.3% | NCI-H460 lung 52.4% | HOP-92 NSCLC 68.9% | NCI-H522 lung 68.4% | A549/ATCC NSCLC 44.1% | 786-0 renal 58.6% | COLO 205 colon 70.2% | DU-145 prostate 65.4% | K-562 leukemia 28.1% | MALME-3M melanoma 86.4% | MDA-MB-231 breast 62.1% | RXF 393 renal 65.6% | SF-268 CNS 45.9% | SF-295 CNS 44.3% | SF-539 CNS 55.1% | UACC-257 melanoma 61.7% | M14 melanoma 47.7%

COC(OC)c1ccccc1
inactive: NCI-H23 lung 105% | NCI-H226 lung 108% | HOP-62 NSCLC 99.3% | NCI-H460 lung 117% | HOP-92 NSCLC 79.6% | NCI-H522 lung 101% | A549/ATCC NSCLC 103% | 786-0 renal 95% | COLO 205 colon 107% | DU-145 prostate 110% | K-562 leukemia 108% | MALME-3M melanoma 99.7% | MDA-MB-231 breast 97% | RXF 393 renal 101% | SF-268 CNS 104% | SF-295 CNS 112% | SF-539 CNS 102% | UACC-257 melanoma 92.2% | M14 melanoma 101%

CCC(=O)Oc1ccc(/C(=C(/C)Cc2cccc(OC)c2)c2ccc(OCCN(C)C)cc2)cc1
active: K-562 leukemia -26.5%
inactive: NCI-H23 lung 94.2% | NCI-H226 lung 111% | NCI-H460 lung 90.1% | HOP-92 NSCLC 67.2% | NCI-H522 lung 87.6% | A549/ATCC NSCLC 97.7% | 786-0 renal 79.7% | COLO 205 colon 102% | DU-145 prostate 93.3% | MALME-3M melanoma 100% | MDA-MB-231 breast 88.2% | RXF 393 renal 88.6% | SF-268 CNS 86.3% | SF-295 CNS 99.2% | SF-539 CNS 90.3% | UACC-257 melanoma 118% | M14 melanoma 31.8%

COc1ccc(-c2nc3sccn3c2/C=C/C(=O)c2cc(F)cc(F)c2)cc1
inactive: NCI-H23 lung 76.3% | NCI-H226 lung 80.5% | HOP-62 NSCLC 85.8% | NCI-H460 lung 88.4% | HOP-92 NSCLC 18.6% | NCI-H522 lung 48.6% | A549/ATCC NSCLC 89.3% | 786-0 renal 89.1% | COLO 205 colon 68.3% | DU-145 prostate 86.2% | K-562 leukemia 19.1% | MALME-3M melanoma 102% | MDA-MB-231 breast 62.6% | RXF 393 renal 54.4% | SF-268 CNS 81.8% | SF-295 CNS 116% | SF-539 CNS 92.8% | UACC-257 melanoma 101% | M14 melanoma 89.2%

COc1ccc(/C=C/c2c(C(C)=O)c(C)nc3ccccc23)cc1
inactive: NCI-H23 lung 60.9% | NCI-H226 lung 92.6% | NCI-H460 lung 100% | HOP-92 NSCLC 79.3% | NCI-H522 lung 61.2% | A549/ATCC NSCLC 80.6% | 786-0 renal 94.9% | COLO 205 colon 106% | DU-145 prostate 97.7% | K-562 leukemia 52.4% | MALME-3M melanoma 101% | MDA-MB-231 breast 82.8% | RXF 393 renal 86.6% | SF-268 CNS 97.5% | SF-295 CNS 85.3% | UACC-257 melanoma 64.7% | M14 melanoma 99.2%

O=C(CSc1nc2ccccc2[nH]1)c1ccc(N2CCOCC2)cc1
inactive: NCI-H23 lung 92.9% | NCI-H226 lung 97.6% | HOP-62 NSCLC 104% | NCI-H460 lung 104% | HOP-92 NSCLC 104% | NCI-H522 lung 102% | A549/ATCC NSCLC 102% | 786-0 renal 96.4% | COLO 205 colon 117% | DU-145 prostate 107% | K-562 leukemia 99.5% | MALME-3M melanoma 100% | MDA-MB-231 breast 103% | RXF 393 renal 98.1% | SF-268 CNS 103% | SF-295 CNS 96.8% | SF-539 CNS 100% | UACC-257 melanoma 102% | M14 melanoma 106%

COc1ccc2cc(-c3ccc(-c4ccc(C(=N)N)cc4)s3)ccc2c1
inactive: NCI-H23 lung 107% | NCI-H226 lung 102% | HOP-62 NSCLC 93.3% | NCI-H460 lung 100% | HOP-92 NSCLC 87.2% | NCI-H522 lung 102% | A549/ATCC NSCLC 104% | 786-0 renal 99.5% | COLO 205 colon 72.5% | DU-145 prostate 61% | K-562 leukemia 40% | MALME-3M melanoma 104% | MDA-MB-231 breast 100% | SF-268 CNS 94.6% | SF-295 CNS 101% | SF-539 CNS 98.9% | UACC-257 melanoma 104% | M14 melanoma 97.6%

CCN(CC)CCOc1ccc(Cl)c(C)c1
inactive: NCI-H23 lung 91.6% | NCI-H226 lung 104% | HOP-62 NSCLC 104% | NCI-H460 lung 106% | HOP-92 NSCLC 85.7% | NCI-H522 lung 92.4% | A549/ATCC NSCLC 96.5% | 786-0 renal 99.6% | COLO 205 colon 103% | DU-145 prostate 107% | K-562 leukemia 111% | MALME-3M melanoma 94.4% | MDA-MB-231 breast 104% | RXF 393 renal 104% | SF-268 CNS 98% | SF-295 CNS 118% | SF-539 CNS 108% | UACC-257 melanoma 99.5% | M14 melanoma 103%

COc1ccc(C2C=C(c3ccc(Cl)cc3)N=C3SC=C(C)N32)c(Br)c1 (centres undefined)
inactive: NCI-H23 lung 50.1% | NCI-H226 lung 59.5% | HOP-62 NSCLC 30.5% | NCI-H460 lung 13.4% | HOP-92 NSCLC 95.6% | NCI-H522 lung 23% | A549/ATCC NSCLC 36.9% | 786-0 renal 47.2% | COLO 205 colon 18.6% | MALME-3M melanoma 43.6% | MDA-MB-231 breast 58.2% | SF-268 CNS 43.4% | SF-539 CNS 37.3% | UACC-257 melanoma 39.4% | M14 melanoma 28.3%
active: DU-145 prostate -31.5% | K-562 leukemia 5.84% | RXF 393 renal -7.69%

O=S1(=O)CCC(N(/N=C/c2ccco2)c2ccccc2)C1 (centres undefined)
inactive: NCI-H23 lung 102% | NCI-H226 lung 104% | HOP-62 NSCLC 104% | NCI-H460 lung 107% | HOP-92 NSCLC 96.5% | NCI-H522 lung 95.5% | A549/ATCC NSCLC 97.9% | 786-0 renal 103% | COLO 205 colon 117% | DU-145 prostate 111% | K-562 leukemia 123% | MDA-MB-231 breast 112% | RXF 393 renal 109% | SF-268 CNS 102% | SF-539 CNS 98.1% | UACC-257 melanoma 95.1% | M14 melanoma 100%

O=c1[nH]c(-c2ccccc2)nc(CN2CCCCC2)c1O
inactive: NCI-H23 lung 103% | NCI-H226 lung 108% | NCI-H460 lung 109% | HOP-92 NSCLC 92.8% | NCI-H522 lung 116% | A549/ATCC NSCLC 111% | 786-0 renal 102% | COLO 205 colon 113% | DU-145 prostate 113% | K-562 leukemia 112% | MALME-3M melanoma 128% | MDA-MB-231 breast 102% | RXF 393 renal 120% | SF-268 CNS 105% | SF-295 CNS 121% | SF-539 CNS 108% | UACC-257 melanoma 113% | M14 melanoma 108%

COc1ccc2[nH]c(=O)c(/C=N/Nc3nc(-c4ccccc4)cs3)c(O)c2c1
inactive: NCI-H23 lung 89.7% | NCI-H226 lung 66.6% | HOP-62 NSCLC 43% | NCI-H460 lung 46.6% | HOP-92 NSCLC 94.7% | NCI-H522 lung 80.1% | A549/ATCC NSCLC 57.3% | COLO 205 colon 106% | DU-145 prostate 63.7% | K-562 leukemia 71.3% | MALME-3M melanoma 84.5% | MDA-MB-231 breast 57.5% | RXF 393 renal 97.1% | SF-268 CNS 56.4% | SF-295 CNS 69.3% | SF-539 CNS 84.1% | UACC-257 melanoma 98.8% | M14 melanoma 75.2%

Cc1cc(C2(c3cc(C)c(O)cc3C)OS(=O)(=O)c3ccccc32)c(C)cc1O
inactive: NCI-H23 lung 106% | NCI-H226 lung 106% | HOP-62 NSCLC 92.2% | NCI-H460 lung 108% | HOP-92 NSCLC 81.7% | NCI-H522 lung 92.2% | A549/ATCC NSCLC 97.2% | 786-0 renal 109% | COLO 205 colon 111% | DU-145 prostate 119% | K-562 leukemia 102% | MALME-3M melanoma 122% | MDA-MB-231 breast 100% | RXF 393 renal 114% | SF-268 CNS 103% | SF-295 CNS 107% | SF-539 CNS 105% | UACC-257 melanoma 87.7% | M14 melanoma 108%

CCCCN(CCCC)c1ccc(C(=N)c2ccc(N(CCCC)CCCC)cc2)cc1
active: NCI-H23 lung -77% | NCI-H226 lung -90.7% | HOP-62 NSCLC -96.8% | NCI-H460 lung -85.9% | HOP-92 NSCLC -83% | NCI-H522 lung -87% | A549/ATCC NSCLC -86.6% | 786-0 renal -91.2% | COLO 205 colon -96.2% | DU-145 prostate -98.6% | MALME-3M melanoma -64.5% | MDA-MB-231 breast -90.3% | RXF 393 renal -94.8% | SF-268 CNS -95.9% | SF-295 CNS -83.5% | SF-539 CNS -91.3% | UACC-257 melanoma -81.1% | M14 melanoma -90.3%

CC(C)(C)n1cc(-c2ccnc(NCCCNS(=O)(=O)c3ccc(Br)cc3)c2)c(-c2cccc(O)c2)n1
active: NCI-H460 lung -21.2% | 786-0 renal -2.1% | COLO 205 colon -62.6% | K-562 leukemia -10.9% | MALME-3M melanoma -2.04% | MDA-MB-231 breast 8.91% | UACC-257 melanoma 9.16% | M14 melanoma 5.23%
inactive: NCI-H23 lung 47.1% | NCI-H226 lung 40.4% | HOP-62 NSCLC 46.8% | HOP-92 NSCLC 48.4% | NCI-H522 lung 13.5% | A549/ATCC NSCLC 24.1% | DU-145 prostate 43% | RXF 393 renal 20.8% | SF-268 CNS 31.1% | SF-295 CNS 12% | SF-539 CNS 15.7%

CSc1nc2c(c(=O)[nH]1)C(c1ccc(C)cc1)C=C(C(=O)O)N2 (centres undefined)
inactive: NCI-H23 lung 98.9% | NCI-H226 lung 104% | HOP-62 NSCLC 107% | NCI-H460 lung 106% | HOP-92 NSCLC 122% | NCI-H522 lung 108% | A549/ATCC NSCLC 106% | 786-0 renal 104% | COLO 205 colon 126% | DU-145 prostate 123% | K-562 leukemia 110% | MALME-3M melanoma 98.8% | MDA-MB-231 breast 136% | RXF 393 renal 112% | SF-268 CNS 115% | SF-295 CNS 89.5% | SF-539 CNS 106% | UACC-257 melanoma 110% | M14 melanoma 99.8%
